Records with an inconclusive call do not appear. Activity calls are given as the source filed them. Calls come from the whole dose curve; as a rule, active = well fitted curve in the direction sought with a large enough effect; inconclusive = small, poorly fitted or top-dose-only effect, or another doubt; inactive = no such curve, though single readings can be large; an effect the other way counts as inactive or inconclusive.
Experiments:
[1] = qHTS of pediatric cancer cell lines to identify multiple opportunities for drug repurposing: Primary screen for TC32 cells (AID 1347089); note: nearly all actives have a fitted effect of over 60% in size
Summary of the method: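 Luminescent CellTiter-Glo read-out of metabolically active TC32 cells after 48 h compound exposure. Primary: MIPE 11-point, 0.78 nM–46 µM; NPC 8-point, 0.59 nM–46 µM. Confirmatory: 11-point dilutions.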

[2] = qHTS of pediatric cancer cell lines to identify multiple opportunities for drug repurposing: Primary screen for DAOY cells (AID 1347090); note: nearly all actives have a fitted effect of over 55% in size
Summary of the method: (§1)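 Cell viability, CellTiter-Glo luminescence; 500-1,000 cells/well, 8- or 11-point titration, 48 h compound exposure at 37 degrees C, 5% CO2. Controls: DMSO neutral, bortezomib 2.3 µM final as positive.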

[3] = qHTS of pediatric cancer cell lines to identify multiple opportunities for drug repurposing: Primary screen for SJ-GBM2 cells (AID 1347091)
Summary of the method: as §1

[4] = qHTS of pediatric cancer cell lines to identify multiple opportunities for drug repurposing: Primary screen for A673 cells (AID 1347092); note: nearly all actives have a fitted effect of over 45% in size
Summary of the method: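 A673 cells (500-1,000 cells/well in growth media) were pre-incubated 5 h at 37 degrees C, then exposed to compounds for 48 h. Viability was read as CellTiter-Glo luminescence; concentration-response curves came directly from the primary screen.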

[5] = qHTS of pediatric cancer cell lines to identify multiple opportunities for drug repurposing: Primary screen for SK-N-MC cells (AID 1347093)
Summary of the method: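 Metabolically active cells were quantified by ATP-dependent luminescence (CellTiter-Glo, 15 min at room temperature) following 48 h treatment. Cells had been plated at 500-1,000 per well and settled for 5 h beforehand.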

[6] = qHTS of pediatric cancer cell lines to identify multiple opportunities for drug repurposing: Primary screen for BT-37 cells (AID 1347094)
Summary of the method: (§2)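 Primary screen of approved and investigational compounds on cells in growth media at 37 degrees C, 5% CO2. MIPE set at 11-point and NPC set at 8-point dilutions; viability scored by ATP-based luminescence at 48 hours.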

[7] = qHTS of pediatric cancer cell lines to identify multiple opportunities for drug repurposing: Primary screen for NB-EBc1 cells (AID 1347095)
Summary of the method: as §2

[8] = qHTS of pediatric cancer cell lines to identify multiple opportunities for drug repurposing: Primary screen for U-2 OS cells (AID 1347096); note: nearly all actives have a fitted effect of over 50% in size
Summary of the method: (§3)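 Cells (500-1,000/well) rested 5 h, then received compounds for 48 h; metabolically active cells were measured by CellTiter-Glo luminescence. Final concentrations spanned up to 46 µM (MIPE, 11-point) or 0.59 nM-46 µM (NPC, 8-point) in primary screens, 11-point in follow-ups.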

[9] = qHTS of pediatric cancer cell lines to identify multiple opportunities for drug repurposing: Primary screen for Saos-2 cells (AID 1347097); note: nearly all actives have a fitted effect of over 40% in size
Summary of the method: as §2

[10] = qHTS of pediatric cancer cell lines to identify multiple opportunities for drug repurposing: Primary screen for SK-N-SH cells (AID 1347098); note: nearly all actives have a fitted effect of over 65% in size
Summary of the method: as §3

[11] = qHTS of pediatric cancer cell lines to identify multiple opportunities for drug repurposing: Primary screen for NB1643 cells (AID 1347099); note: nearly all actives have a fitted effect of over 50% in size
Summary of the method: as §2

[12] = qHTS of pediatric cancer cell lines to identify multiple opportunities for drug repurposing: Primary screen for Rh18 cells (AID 1347102); note: nearly all actives have a fitted effect of over 65% in size
Summary of the method: as §3

[13] = qHTS of pediatric cancer cell lines to identify multiple opportunities for drug repurposing: Primary screen for RD cells (AID 1347104); note: nearly all actives have a fitted effect of over 55% in size
Summary of the method: as §2

[14] = qHTS of pediatric cancer cell lines to identify multiple opportunities for drug repurposing: Primary screen for MG 63 (6-TG R) cells (AID 1347105); note: nearly all actives have a fitted effect of over 50% in size
Summary of the method: as §2

[15] = qHTS of pediatric cancer cell lines to identify multiple opportunities for drug repurposing: Primary screen for LAN-5 cells (AID 1347100)
Summary of the method: as §3

[16] = qHTS of pediatric cancer cell lines to identify multiple opportunities for drug repurposing: Primary screen for BT-12 cells (AID 1347101); note: nearly all actives have a fitted effect of over 25% in size
Summary of the method: as §3

[17] = qHTS of pediatric cancer cell lines to identify multiple opportunities for drug repurposing: Primary screen for OHS-50 cells (AID 1347103); note: nearly all actives have a fitted effect of over 40% in size
Summary of the method: as §3

Measured: Potency
Potency is the fitted concentration of half-maximal effect.

c1ccc(OCc2ccc(CCCN3CCOCC3)cc2)cc1
not listed: [15] | [16] | [17]
inactive: all other assays above

O=c1[nH]c(=O)n([C@H]2CCCO2)cc1F
not listed: [11]
inactive: all other assays above

CN1[C@@H]2CC[C@H]1CC(OC(=O)c1c[nH]c3ccccc13)C2 (stereo partly specified)
not listed: [10] | [16]
inactive: all other assays above

CC(=O)[C@H]1CC[C@H]2[C@@H]3C[C@H](C)C4=CC(=O)CC[C@]4(C)[C@H]3[C@@H](O)C[C@]12C
not listed: [16] | [17]
inactive: all other assays above

Nc1nc2ncc(CNc3ccc(C(=O)N[C@@H](CCC(=O)O)C(=O)O)cc3)nc2c(=O)[nH]1
not listed: [9]
inactive: all other assays above

CC(C)n1nc(-c2cc3cc(O)ccc3[nH]2)c2c(N)ncnc21
active: [1] 2100 nM | [2] 4220 nM | [3] 596 nM | [4] 10600 nM | [5] 299 nM | [6] 1100 nM | [7] 944 nM | [8] 13300 nM | [10] 12200 nM | [11] 21100 nM | [15] 8410 nM | [16] 1230 nM | [12] 6680 nM | [17] 437 nM | [13] 8410 nM | [14] 1680 nM

C[C@]12CC[C@H]3[C@@H](CCC4=CC(=O)CC[C@@]43C)[C@@H]1CC[C@@H]2C(=O)CO
not listed: [16] | [17]
inactive: all other assays above

CCCC(=O)Nc1ccc(OCC(O)CNC(C)C)c(C(C)=O)c1 (stereo unspecified)
not listed: [9] | [14]
inactive: all other assays above

COc1cc(C(=S)N2CCOCC2)cc(OC)c1OC
not listed: [9] | [14]
inactive: all other assays above

C[C@]12CCC(=O)C=C1[C@@H]1C[C@@H]1[C@H]1[C@@H]3[C@@H]4C[C@@H]4[C@@]4(CCC(=O)O4)[C@@]3(C)CC[C@@H]12
active: [17] 24600 nM
not listed: [5] | [16]
inactive: all other assays above

O=C1c2ccccc2C(=O)C1c1ccccc1
not listed: [9] | [13] | [16]
inactive: all other assays above

CC(Cc1cccc(C(F)(F)F)c1)NCCOC(=O)c1ccccc1 (stereo unspecified)
not listed: [5] | [6] | [7] | [9] | [17]
inactive: all other assays above

Cc1ccc(O)c2ncccc12
inactive: [1] | [3]
active: [2] 3350 nM | [5] 2990 nM | [9] 21100 nM | [10] 7700 nM | [11] 2370 nM | [13] 8410 nM | [14] 10600 nM

C[C@]12CC[C@@H]3c4ccc(O)cc4CC[C@H]3[C@@H]1C[C@@H](O)[C@@H]2O
not listed: [7] | [17]
inactive: all other assays above

CC(=O)Oc1ccc(C(c2ccc(OC(C)=O)cc2)c2ccccn2)cc1
active: [14] 211 nM
not listed: [5] | [8] | [9] | [16] | [17]
inactive: all other assays above

CN1C(CCl)Nc2cc(Cl)c(S(N)(=O)=O)cc2S1(=O)=O (stereo unspecified)
not listed: [4]
inactive: all other assays above

COCc1c(C(C)C)nc(C(C)C)c(/C=C/[C@@H](O)C[C@@H](O)CC(=O)O)c1-c1ccc(F)cc1
active: [1] 1490 nM | [2] 266 nM | [3] 237 nM | [4] 668 nM | [5] 1190 nM | [6] 2190 nM | [7] 1680 nM | [8] 841 nM | [10] 433 nM | [11] 1500 nM | [15] 3760 nM | [12] 473 nM | [17] 309 nM | [13] 1680 nM | [14] 84.1 nM

CCOC(=O)n1ccn(C)c1=S
not listed: [5] | [14]
inactive: all other assays above

CNCC[C@@H](Oc1ccccc1C)c1ccccc1
not listed: [4] | [9] | [16] | [17]
inactive: all other assays above

O=C(Nc1ccc(Cl)c(Cl)c1)C1CC1
not listed: [8] | [16] | [17]
inactive: all other assays above

CCCCCCCCCCCCCCCCOP(=O)([O-])OCC[N+](C)(C)C
active: [3] 8410 nM | [5] 6680 nM | [10] 13700 nM
inactive: [1] | [2] | [6] | [8] | [16] | [12]

— PubChem BioAssay (NCATS)
